Screening results: PubChem BioAssay, National Center for Advancing Translational Sciences (NCATS)
ELG1 genotoxic = induces genotoxicity in HEK293T cells with luciferase-tagged ELG1. HEK293T ELG1-luciferase reporter, luminescence, 16 h. Potency, µM (top dose mostly 46 µM), inactives show top-dose activity change, positive = activation, hits mostly activators. 1.3% of 330,000 active; further: % of control where 0% means no effect; nearly all actives have a fitted effect of over 60% in size
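Quantitative HTS format in 1536-well plates. HEK293T ELG1-luciferase reporter cells receive test compound and are incubated 16 hr at 37 °C, 5% CO2; ONE-Glo added, 30 min room temperature, then luminescence read.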
FLuc counter = firefly luciferase modulation, counter-screen for miR-21 project | P08659 | purified FLuc, Km substrates, luminescence inhibition | Potency, µM (doses to about 57.5 µM), inactives show at the top dose activity change, negative = inhibition, usual class: inhibitors | 6.9% of 360,000 active;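 further: plate controls were vehicle for no effect and reference inhibitor for full effect; nearly all actives have a fitted effect of over 55% in size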
Target sequence (P08659 whole entry, looked up): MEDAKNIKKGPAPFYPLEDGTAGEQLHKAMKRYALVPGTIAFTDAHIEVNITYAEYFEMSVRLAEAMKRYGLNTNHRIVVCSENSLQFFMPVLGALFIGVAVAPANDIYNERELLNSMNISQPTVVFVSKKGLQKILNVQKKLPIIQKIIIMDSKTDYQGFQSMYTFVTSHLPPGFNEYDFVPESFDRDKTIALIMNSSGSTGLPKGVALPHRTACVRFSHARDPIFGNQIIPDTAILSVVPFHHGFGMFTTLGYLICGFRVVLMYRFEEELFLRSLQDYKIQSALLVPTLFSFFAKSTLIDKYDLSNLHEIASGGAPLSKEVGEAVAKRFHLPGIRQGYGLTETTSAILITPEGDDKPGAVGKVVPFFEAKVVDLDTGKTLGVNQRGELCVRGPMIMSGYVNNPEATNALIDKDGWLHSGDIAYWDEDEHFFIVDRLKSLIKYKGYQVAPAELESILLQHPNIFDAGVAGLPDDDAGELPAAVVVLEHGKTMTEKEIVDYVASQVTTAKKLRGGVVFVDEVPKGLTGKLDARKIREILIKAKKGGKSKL
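Biochemical qHTS of compounds, final roughly 60 µM downward over six points, against 10 nM purified firefly luciferase using Km concentrations of substrates (10 uM D-luciferin, 10 uM ATP) in Tris acetate pH 7.5 buffer; luminescence output.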
SMN2 splice up = enhancers of SMN2 splice variant expression | 2.8% of 210,000 active | AID 1458 | Potency, µM (doses to about 46.1 µM), inactives show at the top dose activity change, positive = activation, usual class: activators | HEK293 SMN2-luciferase splicing reporter, luminescence, 30-36 h; further: % of control where 0% means no effect; nearly all actives have a fitted effect of over 55% in size
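HEK293 cells carry an SMN2 […]–luciferase reporter in which exon 7 inclusion puts luciferase in frame. Cells were plated 10-12 h before compound addition, then incubated 30-36 h at 37C. ONE-Glo luminescence was read; sodium butyrate at 4.5 mM final served as control.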
NPC1 promoter act = activates the NPC1 promoter; 2.4% of 320,000 active; Potency, µM (top dose mostly 9.22 µM), for inactives: top-dose activation, most hits filed as activators; Huh7 NPC1 promoter luciferase reporter, 24 h; further: % of control where 0% means no effect; nearly all actives have a fitted effect of over 60% in size
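Readout is luciferase luminescence, reflecting NPC1 promoter activation in stably transfected Huh7 cells after 24 h compound exposure at 37 °C in reduced-serum medium with 10% FBS.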
uPA generation = cell surface uPA generation inhibition | Potency, µM (series often up to 38.3 µM), without a hit: top-dose activity change, negative = inhibition, usual class: inhibitors | AID 540303 | 0.31% of 330,000 active | cell surface uPA generation assay, qHTS; active means well fitted inhibition curve with a large enough effect; inconclusive means small, poorly fitted or top-dose-only effect; inactive means no such curve, though single readings can be large or run the other way; tested in mouse RAW 264.7 cells; further: on the % scale 0 is the no-effect control and ±100 the full control effect; nearly all actives have a fitted effect of over 55% in size
Rab9 promoter act = Rab9 promoter activation | Huh7 Rab9 promoter-luciferase reporter, luminescence, 24 h | 2.8% of 320,000 active | Potency, µM (highest dose often 9.22 µM), inactives show at the top dose activation, negative = inhibition, hits mostly activators; further: % of control where 0% means no effect; nearly all actives have a fitted effect of over 60% in size
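Promoter activation is measured as luciferase luminescence in Huh7 cells stably transfected with a Rab9 promoter–luciferase construct, following 24 h compound exposure at 37 °C and 10 min reagent incubation at ambient temperature.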
Numbers without * were called inactive; ? = inconclusive; · = no result shown; [ ] = remark or other dose. Sampled rows, rich in hits. Any-hit rate of the full collection: about 7.3%. Unless noted, the call rests on the fitted dose curve; in most records, active means well fitted curve in the direction sought with a large enough effect; inconclusive means small, poorly fitted or top-dose-only effect, or another doubt; inactive means no such curve, though single readings can be large; an effect the other way counts as inactive or inconclusive. Potency means the concentration at half of the fitted maximal effect.

SMILES	ELG1 genotoxic	FLuc counter	SMN2 splice up	NPC1 promoter act	uPA generation	Rab9 promoter act
O=C(Nc1cccc(NC(=O)c2ccco2)c1)c1ccc2c(c1)OCO2	0.3%	15.1µM*	3.0%	2.6%	·	-5.0%
CCCN1CCC(=O)N([C@H](CSc2ccc(C)cc2)CC(C)C)CC1	?	10.7µM*	·	3.98µM*	?	?
O=C(c1cc(-c2cccc(Cl)c2)on1)N1CCN(c2ccc(F)cc2)CC1	21.6%	1.3%	·	-3.6%	0.1%	-1.0%
CC(=O)c1cnc2cc(-c3ccccc3)nn2c1C	2.24µM*	2.39µM*	15.8µM*	2.51µM*	6.4%	1.41µM*
COc1ccc(-n2c(-c3cccc(F)c3)nc3c(cnn3-c3ccc(C)cc3)c2=O)cc1	·	3.9%	-5.6%	·	·	·
CCOC(=O)CSc1ccc(-c2nc3cc(C)c(C)cc3[nH]2)cn1	?	1.07µM*	9.5%	?	-8.3%	?
CCCCOC(=O)c1cccc(NC(=O)/C=C/c2ccccc2Cl)c1	·	6.75µM*	1.41µM*	·	·	·
CN(c1ccc(F)cc1)S(=O)(=O)c1ccc(Cl)c(C(=O)NCc2ccco2)c1	-2.4%	·	·	·	?	·
CC(C)NC(=O)c1cc(-c2ccc(Br)cc2)on1	?	2.69µM*	20µM*	1.41µM*	-2.5%	1.58µM*
CCOc1ccccc1NC(=O)Cn1c(=O)n(-c2ccc(C)c(C)c2)c(=O)c2c(C)c(C(=O)N(C)C)sc21	·	-1.8%	·	·	·	·
Fc1ccc(-n2ncc3c(Nc4ccc(Oc5ccc(Cl)cc5)cc4)ncnc32)cc1	·	0.6%	·	·	·	·
COc1ccc(-c2cc(C(C)=O)c(C)n2CCC(=O)Nc2ccc(C(F)(F)F)cc2)cc1	·	-9.0%	·	·	·	·
O=[N+]([O-])c1ccc(/C=C/c2ccc3cccc([N+](=O)[O-])c3n2)cc1	3.9%	-2.5%	-41.1%	0.0%	-0.3%	10.3%
CCOc1ccc(NC(=O)CCc2nc3cccnc3n2Cc2ccc(OC)cc2)cc1	·	-4.1%	-1.5%	·	·	·
CCN(CC)c1ccc(CNS(=O)(=O)c2cc3c(cc2C)NC(=O)CO3)cc1	·	2.4%	·	·	·	·
c1ccc(Nc2nc(-c3ccccn3)cs2)cc1	·	3.79µM*	12.6µM*	·	-1.2%	·
COc1ccc2c(c1)O[C@@H](c1ccc3c(c1)OCO3)[C@H](OC(=O)NCc1ccc3c(c1)OCO3)C2=O	·	·	6.4%	·	·	·
CC(=O)Nc1cccc(C(=O)/C=C/c2ccc(F)cc2)c1	?	19µM*	-11.5%	2.3%	-1.2%	-0.4%
COc1ccc(S(=O)(=O)Nc2cccc(-c3ccc(N4CCCC4)nn3)c2)cc1F	·	13.5µM*	·	·	·	·
COc1ccc(NC(=O)CSc2nc3ccc(OC)cc3[nH]2)cc1	-4.6%	?	·	1.9%	-1.2%	6.0%
CC(C)c1nnc(NC(=O)c2cccc(NC(=O)C(F)(F)F)c2)s1	?	21.3µM*	14.1µM*	3.55µM*	-5.3%	1.26µM*
CCCCN(C(=O)CSc1nnc(Nc2ccc(C)c(C)c2)s1)c1c(N)n(Cc2ccccc2)c(=O)[nH]c1=O	5.5%	1.07µM*	22.4µM*	15.0%	-7.7%	3.0%
Cc1cc(S(=O)(=O)Nc2cccc(-c3ccc(N4CCOCC4)nn3)c2)c(C)cc1Cl	·	12µM*	·	·	·	·
CCN1CCN(c2ccc(N=Cc3ccc(O)cc3O)cc2)CC1	-0.4%	16.9µM*	-9.0%	1.2%	·	-5.1%
CCCC(=O)Nc1ccc2nc(SCCOc3ccccc3)sc2c1	·	-4.3%	·	·	·	·
SMILES	ELG1 genotoxic	FLuc counter	SMN2 splice up	NPC1 promoter act	uPA generation	Rab9 promoter act
CC(C)Cc1cc(C(=O)Nc2cccnc2)no1	10.3µM*	5.36µM*	-4.1%	0.4%	-17.9%	?
CCOc1ccc(CNC(=O)CCn2c(=O)c3cccn3c3cccnc32)cc1	·	-4.9%	·	·	·	·
COc1ccc(N2CCN(C(=O)c3ccc(-c4nc(COc5ccccc5)c(C)o4)cc3)CC2)cc1	·	-10.6%	·	·	·	·
Cn1ncc2c(Nc3cccc(F)c3)ncnc21	·	-5.3%	·	·	·	·
Cc1cc(C)c(/C=C/c2onc(C)c2S(=O)(=O)N2CCC(C(=O)NCC(C)c3ccccc3)CC2)c(C)c1 (configuration not stated)	·	-4.8%	·	·	·	·
O=C(Nc1ccc(O)cc1)c1c(O)c2c([nH]c1=O)CCCC2	?	6.01µM*	11.2µM*	1.26µM*	-9.5%	0.562µM*
Cc1ccc(/C=N/c2sc3c(c2C#N)CCC3)o1	?	1.35µM*	3.6%	5.9%	-3.7%	1.7%
CCOC(=O)c1c(S(=O)(=O)N2CCN(Cc3ccccc3)CC2)c(C)n(C)c1C	3.9%	4.6%	·	-0.9%	-1.9%	6.2%
CC(C)CNC(=O)C(=O)NNC(=O)c1ccco1	1.9%	3.5%	·	-0.5%	1.6%	-10.4%
Cc1ccc(C(=O)/C=C/c2ccc(F)cc2)o1	?	1.51µM*	3.7%	3.0%	-20.1%	10.5%
Cc1cccc(NS(=O)(=O)c2ccc(C3CCCCC3)cc2)c1	-9.8%	6.5%	-38.4%	-4.7%	-2.8%	-2.2%
COc1cc(OC)c(C(=O)O/N=C(\N)c2cccc(C)c2)cc1OC	6.3%	?	·	3.8%	-10.2%	0.5%[1.84 µM]
Cc1ccc(-n2ncc(C(=O)N3CCN(c4cc(Cl)ccc4C)CC3)c2C2CCN(C(=O)OC(C)(C)C)CC2)cc1	·	1.8%	·	·	·	·
CCN(CC)c1ccc(/C=N/NC(=O)OC)c(O)c1	15.9%	10.7µM*	-11.9%	20.0%	-12.6%	28.5%
O=C(Nc1ccccc1C(=O)N/N=C/c1ccco1)c1ccc(Cl)cc1	0.6%	2.13µM*	0.6%	11.7%	-22.1%	1.8%
O=C(OCC(=O)N1CCCCCC1)c1ccc[nH]c1=O	0.2%	·	·	·	?	·
COc1ccc(CNC(=O)c2ccc(-c3nc(CSc4ccc(C)cc4)c(C)o3)cc2)cc1OC	·	3.8%	·	·	·	·
c1cnc2c(SCc3ccc(-c4nnco4)cc3)cccc2c1	5.6%	23.9µM*	-0.7%	?	-2.6%	?
Cn1c(CNC(=O)c2ccccc2F)nnc1SCCOc1ccccc1	-0.2%	-2.3%	3.8%	0.0%	0.0%	-1.8%
Cc1ccccc1CSc1nc2c(sc3ccccc32)c(=O)n1CCCC(=O)NCCCOC(C)C	·	-1.4%	4.6%	·	·	·
O=C(Nc1ccccc1Cl)O/N=C/c1ccc(F)cc1	·	·	·	·	-3.2%	·
O=C(NNc1nc2ccc(F)cc2s1)c1cccc(F)c1	-6.5%	?	-21.2%	9.3%	-12.6%	-15.2%
Cc1cccc(CSc2cccc3cccnc23)c1	?	19µM*	4.1%	21.2%	-11.5%	24.2%
